# High-throughput results as filed in PubChem.
# Compounds with a hit are over-represented: about 0.9% of the library has one in this group of screens.
# PPARg SRC1 recr: promotes SRC-1 coactivator recruitment by human PPARgamma | P37231 | PPARgamma-SRC-1 coactivator recruitment biochemical assay | activation, % at 8 µM | actives 0.41% (n = 200,000); in the data active = activation above about 19%;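 note: 0% = DMSO and 100% = reference agonist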
# SRC1 TRFRET art: TR-FRET artefact, counter-screen to PPARgamma/SRC-1 agonist assay. actives 0.34% (n = 99,000). TR-FRET detection artefact counter-screen, emission ratio; stronger effect = higher value. TR-FRET ratio at 8 µM; in the data active = TR-FRET ratio above about 2300
# SRC3 TRFRET art: TR-FRET artefact, counter-screen to PPARgamma/SRC-3 agonist assay; PPARgamma/SRC-3 format; stronger effect = higher value; TR-FRET ratio at 8 µM; actives 0.39% (n = 99,000); in the data active = TR-FRET ratio above about 2000
# PPARg SRC-2 ag: agonists of SRC-2 recruitment by human PPARgamma; P37231; PPARgamma LBD-SRC-2 recruitment, biochemical; activation, % at 8 µM; actives 0.34% (n = 200,000); AID 1032;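 note: 0% = vehicle and 100% = reference agonist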
# TR-FRET SRC-2 ct: flags TR-FRET format artefacts in PPARgamma SRC-2 recruitment agonist screen | TR-FRET artefact counter-screen; stronger effect = higher value | TR-FRET ratio at 8 µM | actives 0.4% (n = 200,000) | AID 1049; in the data active = TR-FRET ratio above about 2000
# PPARg SRC3 recr: promotes SRC-3 coactivator recruitment by human PPARgamma. P37231. biochemical PPARgamma/SRC-3 coactivator recruitment assay. activation, % at 8 µM. actives 0.26% (n = 200,000). AID 731; in the data active = activation above about 23%;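 note: 0% = DMSO and 100% = reference agonist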
# PPARg SRC2 ag: confirmation of agonists of SRC-2 recruitment by human PPARgamma; actives 52% (n = 790); biochemical SRC-2 recruitment by PPARgamma; shares compounds with PPARg SRC3 recr; activation, % at 8 µM;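 note: 0% = vehicle alone and 100% = reference agonist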
# PPARg SRC1 conf: confirmation of agonists of SRC-1 recruitment by human PPARgamma. activation, % at 8 µM. actives 43% (n = 790). PPARgamma–SRC-1 coactivator recruitment biochemical assay. shares compounds with PPARg SRC3 recr. AID 1300; in the data active = activation above about 20%;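 note: 0% = vehicle wells and 100% = reference agonist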
# PPARg SRC3 conf: human PPARgamma SRC-3 recruitment agonism, confirmation; shares compounds with PPARg SRC3 recr; biochemical PPARgamma-SRC-3 coactivator recruitment, agonist mode; activation, % at 8 µM; actives 29% (n = 790); AID 1301; in the data active = activation above about 24%;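 note: 0% = vehicle wells and 100% = reference agonist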
# Target sequence (P37231 whole entry, looked up): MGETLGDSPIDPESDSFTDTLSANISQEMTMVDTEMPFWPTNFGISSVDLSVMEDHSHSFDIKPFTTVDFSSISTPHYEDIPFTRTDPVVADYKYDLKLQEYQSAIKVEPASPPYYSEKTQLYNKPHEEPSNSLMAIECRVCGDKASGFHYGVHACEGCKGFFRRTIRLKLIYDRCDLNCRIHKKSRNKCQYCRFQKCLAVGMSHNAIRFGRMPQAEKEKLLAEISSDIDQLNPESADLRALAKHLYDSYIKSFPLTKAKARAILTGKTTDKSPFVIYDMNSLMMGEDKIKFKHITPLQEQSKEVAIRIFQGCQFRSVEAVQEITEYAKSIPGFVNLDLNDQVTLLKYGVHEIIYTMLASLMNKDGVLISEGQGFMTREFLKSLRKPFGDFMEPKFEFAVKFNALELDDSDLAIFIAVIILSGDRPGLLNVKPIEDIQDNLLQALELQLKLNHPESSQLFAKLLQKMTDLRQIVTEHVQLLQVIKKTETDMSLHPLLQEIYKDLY
# Target sequence (Q9Y6Q9 whole entry, looked up): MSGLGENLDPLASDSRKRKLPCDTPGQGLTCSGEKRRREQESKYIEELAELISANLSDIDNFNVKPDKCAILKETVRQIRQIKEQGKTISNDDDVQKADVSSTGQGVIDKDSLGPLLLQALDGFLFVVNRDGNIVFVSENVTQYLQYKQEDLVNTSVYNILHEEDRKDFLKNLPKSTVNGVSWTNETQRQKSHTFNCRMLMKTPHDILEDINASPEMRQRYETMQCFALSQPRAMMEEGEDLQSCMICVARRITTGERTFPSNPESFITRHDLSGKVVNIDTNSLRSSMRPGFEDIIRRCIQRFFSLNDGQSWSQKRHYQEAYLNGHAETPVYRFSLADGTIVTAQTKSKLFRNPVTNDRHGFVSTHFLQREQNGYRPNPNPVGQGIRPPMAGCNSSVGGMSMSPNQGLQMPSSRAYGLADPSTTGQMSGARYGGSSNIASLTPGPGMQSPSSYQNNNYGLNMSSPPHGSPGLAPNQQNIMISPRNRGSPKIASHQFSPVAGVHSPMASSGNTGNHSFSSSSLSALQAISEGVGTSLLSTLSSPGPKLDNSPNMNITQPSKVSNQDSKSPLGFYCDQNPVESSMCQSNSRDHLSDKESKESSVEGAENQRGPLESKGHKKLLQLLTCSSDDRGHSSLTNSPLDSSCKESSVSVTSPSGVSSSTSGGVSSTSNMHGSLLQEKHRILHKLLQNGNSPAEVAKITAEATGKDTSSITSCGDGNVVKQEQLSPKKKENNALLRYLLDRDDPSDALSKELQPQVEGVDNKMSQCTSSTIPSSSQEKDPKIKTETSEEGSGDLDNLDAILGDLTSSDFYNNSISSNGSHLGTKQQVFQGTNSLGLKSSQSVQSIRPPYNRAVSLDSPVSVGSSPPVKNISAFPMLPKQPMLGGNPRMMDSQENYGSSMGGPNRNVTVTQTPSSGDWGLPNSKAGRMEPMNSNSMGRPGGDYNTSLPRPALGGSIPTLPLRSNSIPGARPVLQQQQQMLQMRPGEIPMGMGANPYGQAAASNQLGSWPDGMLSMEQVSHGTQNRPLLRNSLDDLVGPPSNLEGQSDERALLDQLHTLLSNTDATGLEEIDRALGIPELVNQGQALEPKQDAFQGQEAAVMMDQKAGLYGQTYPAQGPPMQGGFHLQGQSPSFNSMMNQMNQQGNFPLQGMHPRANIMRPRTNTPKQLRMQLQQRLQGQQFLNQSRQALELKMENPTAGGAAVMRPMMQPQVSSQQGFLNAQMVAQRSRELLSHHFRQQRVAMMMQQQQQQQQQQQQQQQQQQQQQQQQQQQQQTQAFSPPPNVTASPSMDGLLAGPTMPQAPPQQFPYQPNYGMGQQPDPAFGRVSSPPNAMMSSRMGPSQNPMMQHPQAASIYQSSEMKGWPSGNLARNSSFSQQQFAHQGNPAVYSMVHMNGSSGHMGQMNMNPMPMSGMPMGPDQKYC
# An asterisk follows results filed as active; nt = no result shown. Cut-off read from the data, not from the text of the source, unless noted: active = activation above about 22%; inactive = the rest.
SMILES,PPARg SRC1 recr,SRC1 TRFRET art,SRC3 TRFRET art,PPARg SRC-2 ag,TR-FRET SRC-2 ct,PPARg SRC3 recr,PPARg SRC2 ag,PPARg SRC1 conf,PPARg SRC3 conf
Cc1ccc(S(=O)(=O)N2CCCCC2)cc1NC(=O)CSc1ncnc2ccccc12,2,1882,1694,-2,1581,4,nt,nt,nt
CC(=O)Nc1ccc(NC(=O)CC2Nc3cccc4cccc(c34)NC2=O)cc1 (stereo unspecified),6,nt,nt,11,1572,26*,10,12,7
CCO[C@H]1OC(C(=O)N2CCN(C)CC2)=C[C@@H](C)[C@@H]1CCCO,5,1739,1440,6,1659,-1,nt,nt,nt
Cc1cc(C)c2[nH]c(=O)c(CN(Cc3ccc4c(c3)OCO4)Cc3nnnn3C3CCCC3)cc2c1,-7,nt,nt,-9,1570,-15,nt,nt,nt
O=c1c2sccc2nc(SCc2ccc([N+](=O)[O-])cc2)n1Cc1ccccn1,8,1873,1827,5,1525,4,nt,nt,nt
CCC(C)n1c(SCC(=O)Nc2cc(C)on2)nc2ccccc2c1=O (stereo unspecified),4,nt,nt,1,1498,-4,nt,nt,nt
CCOc1cc(C2C(C#N)=C(N)SC(N)=C2C#N)ccc1OCCN1CCOCC1,30*,nt,nt,36*,2438*,46*,-2,0,1
C(=N\Nc1nc2ccccc2[nH]1)/c1ccc2c(c1)OCO2,22*,2193,1932,5,2021*,10,12,17,9
S=c1[nH]nc(-c2cccnc2)o1,17,nt,nt,13,1625,12,nt,nt,nt
CCc1ccc2c(c1)cc(C)c1nnc(SCC(=O)Nc3cc(OC)c(OC)cc3C(=O)O)n12,2,1680,1445,12,1565,-2,nt,nt,nt
Nc1c(C(=O)Nc2ccc(F)cc2)sc2nc(-c3ccco3)ccc12,11,nt,nt,9,1512,4,nt,nt,nt
O=C(c1cccc(Oc2ccccc2)c1)N1CCN(c2ccccn2)CC1,-2,1848,1602,5,1704,1,nt,nt,nt
Cn1c(=O)cc(SCC(=O)Nc2ccc3c(c2)OCO3)c2ccccc21,32*,nt,nt,60*,2627*,43*,42*,28*,27*
C(=N\Nc1nc2ccccc2[nH]1)/c1cccs1,15,nt,nt,10,1564,28*,10,11,7
NNc1nc2cccnc2n(CCNc2ncc(C(F)(F)F)cc2Cl)c1=O,-6,1823,1447,1,1488,2,nt,nt,nt
CN(C)CCN1C(=O)C(O)=C(C(=O)c2cc3ccccc3o2)C1c1ccccn1 (stereo unspecified),5,nt,nt,-6,1299,15,nt,nt,nt
O=C(Cc1ccccc1)Nc1ccc2c(c1)CCC2,4,1680,1629,-5,1537,-1,nt,nt,nt
O=C1NC(=S)S/C1=C\c1ccc(SCc2ccco2)o1,21*,1829,1738,33*,1647,14,2,6,2
COc1ccc(-c2nc(-c3cccs3)c(-c3cccs3)[nH]2)cc1O,63*,nt,nt,89*,3397*,90*,56*,44*,40*
O=C(COC(=O)c1cccc(S(=O)(=O)N2CCOCC2)c1)Nc1nc(-c2ccccc2Cl)cs1,9,nt,nt,2,1499,3,nt,nt,nt
CCN(CC)S(=O)(=O)c1ccc(NC(=O)c2cc(-c3cccs3)nc3ccccc23)cc1,2,1867,1556,-2,1711,4,nt,nt,nt
O=S(=O)(/C=C/c1ccccc1)Nc1cccc(S(=O)(=O)NC2=NCCC2)c1,8,1875,1572,5,1620,3,nt,nt,nt
Cn1c(N/N=C/c2c[nH]c3ccccc23)nc2ccccc21,18,nt,nt,24*,1730,4,12,6,8
CCNc1nc(Oc2ccc(F)cc2)cc(C(F)(F)F)n1,-3,1898,1498,4,1629,4,nt,nt,nt
COC(=O)CSc1ncnc2c1sc1nc3c(cc12)COC(C)(C)C3,13,2109,1809,24*,1748,12,17,15,12
SMILES,PPARg SRC1 recr,SRC1 TRFRET art,SRC3 TRFRET art,PPARg SRC-2 ag,TR-FRET SRC-2 ct,PPARg SRC3 recr,PPARg SRC2 ag,PPARg SRC1 conf,PPARg SRC3 conf
Cc1onc(-c2c(F)cccc2Cl)c1C(=O)Nc1nnc(-c2ccccc2)s1,16,nt,nt,8,1659,26*,26*,25*,17
Cc1ccc(C(=O)C2=C(O)C(=O)N(c3ncccn3)C2c2ccc(Cl)cc2)o1 (stereo unspecified),28*,nt,nt,38*,2243*,43*,28*,21*,22
O=C(CSc1ccc(-c2nc3ccccc3[nH]2)cn1)Nc1ccc(S(=O)(=O)N2CCCC2)cc1,-1,1936,2021,5,1868,1,nt,nt,nt
CC(=O)Nc1ccc(S(=O)(=O)N(C)CC(=O)OCC(=O)c2cc(C)n(-c3ccc4c(c3)OCO4)c2C)cc1,-6,1853,1481,4,1550,-7,nt,nt,nt
CCOc1cc(CNc2ccc(N(C)C)cc2)cc(Br)c1OCC(=O)NC(C)(C)C,55*,nt,nt,123*,3290*,128*,3,0,3
O=C(Nc1cccc(F)c1)c1ccc2c(c1)OCO2,-4,nt,nt,2,1477,6,nt,nt,nt
CCN(CC)C(=O)c1ccc2c3c(cccc13)C(=O)N(CCc1ccc(OC)c(OC)c1)C2=O,0,1939,1603,5,1626,-1,nt,nt,nt
O=C(O)CCc1ccc(-c2ccc(Br)cc2)o1,28*,nt,nt,42*,2456*,62*,26*,16,20
CC(C)(C)NC(=O)NC(=O)CN1CCN(C(c2ccccc2)c2ccccc2)CC1,9,1984,1691,5,1551,2,nt,nt,nt
COc1ccc(NC2=NC(=S)N(c3ccccc3C)C23CCCCC3)cc1,1,nt,nt,2,1465,6,nt,nt,nt
CC(C)N(C(=O)CSc1nn2c(=O)c(C(C)(C)C)nnc2s1)c1ccccc1,0,nt,nt,-6,1419,0,nt,nt,nt
OC(COc1ccc(CN2CCCCO2)cc1)CN1CCCCC1 (stereo unspecified),4,1927,1752,12,1651,-2,nt,nt,nt
Cc1ccc(CSc2nc3ncccc3[nH]2)cc1,11,nt,nt,25*,1846,16,18,16,10
COc1ccccc1C1Nc2cccc3cccc(c23)N1,19*,nt,nt,19,1640,11,10,7,6
CCCCCCNCc1c(F)cccc1Cl,-1,2002,1543,0,1626,0,nt,nt,nt
